An excerpt weighted towards active compounds, which were near 2.4% of everything screened.
L3MBTL1 block: L3MBTL1 (human) inhibition; AlphaScreen L3MBTL1–H3K9me1 peptide binding; Potency, µM (highest dose often 57.1 µM), hits mostly inhibitors; hit rate 0.66% among 230,000; AID 485360; note: nearly all actives have a fitted effect of over 60% in size
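First, the protein-peptide complex forms for 30 min at room temperature (L3MBTL1 50 nM, biotinylated H3K9me1 peptide 75 nM). Next, compounds are pin-transferred and incubated 30 min. Finally, AlphaScreen beads are added and read after 30 min.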
POLB inh: DNA polymerase beta (human) inhibition; Pol beta primer extension/strand displacement, fluorescence kinetic; P06746; hit rate 1.3% among 340,000; Potency, µM (series often up to 114 µM), usual class: inhibitors; AID 485314
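Pol beta (10 nM) and compounds were preincubated 15 min at room temperature, then 50 nM substrate (final) started primer extension/strand displacement. Reads were taken at 0 and 10 min; concentration-response data were fitted to a four-parameter Hill equation.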
POLI inh: blocks human DNA polymerase iota activity; Q9UNA4; Pol iota fluorescent replication assay, 10 min; Potency, µM (top dose mostly 115 µM), usual class: inhibitors; hit rate 1% among 390,000; AID 588590
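Fluorescent replication assay read twice, at 0 min and 10 min after adding 50 nM (final) substrate. Enzyme (10 nM) and compounds were first incubated 15 min at room temperature; enzyme-free buffer wells were negative controls.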
Pol eta inh-1: DNA polymerase eta (human) inhibition; recombinant Pol eta, fluorescent DNA replication assay; hit rate 1.2% among 390,000; Q9Y253; Potency, µM (top dose mostly 114 µM), usual class: inhibitors
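Pol eta (10 nM) was preincubated with compounds for 15 min at room temperature, after which fluorescent replication substrate (50 nM final) was added to start the reaction. Fluorescence was read kinetically at 0 and 10 min.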
Pol kappa inh-1: DNA polymerase kappa (human) inhibition; hit rate 0.53% among 400,000; purified Pol kappa, fluorescent DNA synthesis assay, 10 min; Potency, µM (series often up to 107 µM), hits mostly inhibitors; AID 588579
Target sequence (Q9UBT6 whole entry, looked up): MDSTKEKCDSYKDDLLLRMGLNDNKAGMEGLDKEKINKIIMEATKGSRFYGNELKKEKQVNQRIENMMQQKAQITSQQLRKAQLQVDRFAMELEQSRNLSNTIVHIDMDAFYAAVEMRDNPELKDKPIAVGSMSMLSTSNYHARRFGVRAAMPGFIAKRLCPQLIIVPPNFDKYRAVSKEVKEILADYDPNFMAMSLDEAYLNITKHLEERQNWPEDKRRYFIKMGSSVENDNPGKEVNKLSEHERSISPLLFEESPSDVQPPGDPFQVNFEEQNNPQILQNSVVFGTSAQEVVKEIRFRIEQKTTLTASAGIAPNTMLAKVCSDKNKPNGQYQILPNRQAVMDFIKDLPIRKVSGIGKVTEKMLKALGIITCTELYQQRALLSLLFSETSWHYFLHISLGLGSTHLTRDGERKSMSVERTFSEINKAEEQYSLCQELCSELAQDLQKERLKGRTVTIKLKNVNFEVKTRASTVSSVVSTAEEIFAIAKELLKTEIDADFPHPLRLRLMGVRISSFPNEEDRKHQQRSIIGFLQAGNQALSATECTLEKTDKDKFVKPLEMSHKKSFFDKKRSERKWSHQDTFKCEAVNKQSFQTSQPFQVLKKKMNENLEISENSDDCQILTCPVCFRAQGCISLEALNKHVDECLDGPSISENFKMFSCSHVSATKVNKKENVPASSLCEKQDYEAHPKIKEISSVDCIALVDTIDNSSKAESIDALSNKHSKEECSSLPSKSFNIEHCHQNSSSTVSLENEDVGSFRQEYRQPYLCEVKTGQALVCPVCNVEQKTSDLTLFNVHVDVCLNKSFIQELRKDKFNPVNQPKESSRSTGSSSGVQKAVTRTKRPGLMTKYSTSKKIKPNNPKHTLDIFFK
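Here, compound and 10 nM enzyme are combined for 15 min at room temperature; adding 50 nM substrate (final) starts DNA synthesis, tracked by fluorescence at 0 and 10 min against buffer-only wells.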
PGK validate: TbPGK inhibition, hit validation. shares compounds with Pol kappa inh-1. TbPGK coupled GAPDH assay, Kinase-Glo luminescence. Potency, µM (series often up to 57.5 µM), most hits filed as inhibitors. hit rate 79% among 500; note: nearly all actives have a fitted effect of over 65% in size
POLI cherry-pick: Inhibitors of human DNA polymerase iota, confirmation; shares compounds with Pol kappa inh-1; Pol iota primer extension, TAMRA/BHQ fluorescence; Potency, µM, actives largely listed as inhibitors; hit rate 77% among 1,500; AID 720496
Pol kappa inh-2: Pol kappa (human) inhibition, cherry-pick confirmation | shares compounds with Pol eta inh-1 | purified Pol-kappa, fluorescent strand-displacement substrate | hit rate 76% among 920 | Potency, µM, most hits filed as inhibitors
Pol eta inh-2: Pol eta (human) inhibition, cherry-pick confirmation; shares compounds with Pol eta inh-1; Pol eta primer extension, TAMRA/BHQ fluorescence, 10 min; Potency, µM, usual class: inhibitors; hit rate 64% among 2,600
Each line names hits and unclear results; the compound was inactive in the other large screens (follow-up assays come after a bar, where shown). Calls come from the whole dose curve; as a rule, active = well fitted curve in the direction sought with a large enough effect; inconclusive = small, poorly fitted or top-dose-only effect, or another doubt; inactive = no such curve, though single readings can be large; an effect the other way counts as inactive or inconclusive.

O=C(NN1C(=O)/C(=C/C=C/c2ccco2)SC1=S)c1ccncc1	POLB inh inconclusive, POLI inh 1.3µM, Pol eta inh-1 1.4µM, Pol kappa inh-1 3.2µM (no result: L3MBTL1 block) | PGK validate 3.3µM | POLI cherry-pick 6.7 | Pol kappa inh-2 3.8 | Pol eta inh-2 3.4
O=C(NCCc1nc2ccccc2n1CCCOc1ccc2ccccc2c1)C1CCCCC1	none (no result: L3MBTL1 block, POLB inh, Pol eta inh-1)
Cc1cc(/C=C2\SC(=S)NC2=O)c(C)n1C	POLB inh 39.8µM, POLI inh inconclusive, Pol eta inh-1 28.2µM, Pol kappa inh-1 79.4µM | POLI cherry-pick 67 | Pol kappa inh-2 16.8 | Pol eta inh-2 37.9
O=S(=O)(c1cc(O)ccc1O)c1cccc2c(S(=O)(=O)c3cc(O)ccc3O)cccc12	L3MBTL1 block 3.2µM, POLI inh 7.9µM, Pol eta inh-1 4.5µM, Pol kappa inh-1 18µM (no result: POLB inh) | PGK validate 3.7µM | POLI cherry-pick 8.4 | Pol kappa inh-2 9.5 | Pol eta inh-2 15
CCOC(=O)c1sc2nc3c(SCC(=O)O)cc(C(=O)c4cc(F)ccc4O)cn3c(=O)c2c1C	POLB inh 10µM, POLI inh inconclusive, Pol eta inh-1 20µM, Pol kappa inh-1 50.1µM | POLI cherry-pick 18.9 | Pol eta inh-2 26.9
CO/N=C(/C(=O)N[C@@H]1C(=O)N2C(C(=O)O)=C(C[n+]3ccc(N)n3CCO)CS[C@H]12)c1csc(N)n1	none (no result: L3MBTL1 block, POLB inh, POLI inh, Pol eta inh-1)
COc1ccc(/C=C2\C(=O)NC(=O)c3ccccc32)cc1OC	POLI inh 31.6µM, Pol eta inh-1 20µM (no result: L3MBTL1 block, POLB inh) | POLI cherry-pick 84.4 | Pol eta inh-2 30.1
Oc1cccc(/C=N/NC(=S)Nc2cccnc2)c1O	L3MBTL1 block 4µM, POLB inh 16µM, POLI inh 7.9µM, Pol eta inh-1 20µM, Pol kappa inh-1 inconclusive | POLI cherry-pick 38 | Pol eta inh-2 85
CC(C)COc1ccc(-c2nn(-c3ccccc3)cc2/C=C2/SC(=S)N(CC(=O)O)C2=O)cc1	Pol eta inh-1 28.2µM | POLI cherry-pick 75.2 | Pol eta inh-2 67.5
CN(C)c1ccc(/C=C2\C(=O)/C(=C\c3ccc(N(C)C)cc3)c3ccccc32)cc1	none (no result: L3MBTL1 block, POLB inh, Pol eta inh-1)
COc1cc(CNC(=O)c2cnc(C)cn2)cc(OC)c1	none
O/C=c1\ccc2cccc3nc(C(F)(F)F)nc1c23	POLB inh 3.16µM, POLI inh 0.891µM, Pol eta inh-1 25.1µM, Pol kappa inh-1 inconclusive (no result: L3MBTL1 block) | POLI cherry-pick 67 | Pol kappa inh-2 inconclusive | Pol eta inh-2 47.8
Oc1ccc(/C=N/NC(=S)Nc2cccnc2)c(O)c1O	POLB inh inconclusive, POLI inh inconclusive, Pol eta inh-1 inconclusive, Pol kappa inh-1 2.2µM (no result: L3MBTL1 block) | POLI cherry-pick 2.7 | Pol kappa inh-2 3 | Pol eta inh-2 3
CC1=C(C#N)c2nc(N)c(C#N)c(C)c2/C1=C\c1ccc(-c2ccccc2C(=O)O)o1	L3MBTL1 block 15.8µM, POLB inh 10µM, POLI inh inconclusive, Pol eta inh-1 7.94µM, Pol kappa inh-1 22.4µM | POLI cherry-pick 42.3 | Pol eta inh-2 26.9
N#CC1=C2SCN(c3ccccc3)CN2C(=O)CC1c1ccccc1Cl (configuration not stated)	none (no result: L3MBTL1 block)
CC1=C(C(=O)Nc2ccccc2)C(c2ccc[nH]2)n2ncnc2N1 (configuration not stated)	L3MBTL1 block 1.6µM, POLB inh 8.9µM, POLI inh inconclusive, Pol kappa inh-1 inconclusive (no result: Pol eta inh-1) | POLI cherry-pick 8.4 | Pol kappa inh-2 3.4 | Pol eta inh-2 8.5
COc1ccc(O)c(C(c2c(C)[nH][nH]c2=O)c2c(C)[nH][nH]c2=O)c1	POLB inh inconclusive | POLI cherry-pick inconclusive
CCOC(=O)c1c(C)oc2c1cc(NS(=O)(=O)c1ccc(C)cc1)c1ccccc12	POLI inh inconclusive, Pol eta inh-1 inconclusive, Pol kappa inh-1 inconclusive (no result: L3MBTL1 block)
Cc1cc(NC(=O)CSc2nc3c(c(-c4cccnc4)c2C#N)CCC3)no1	Pol eta inh-1 inconclusive | POLI cherry-pick 37.7 | Pol kappa inh-2 37.7
Cc1cc(N2CCCCC2)nc2ccccc12	none
CCOc1cc(C(c2c(C)[nH][nH]c2=O)c2c(C)[nH][nH]c2=O)ccc1O	POLI inh inconclusive
CCN(C(=O)C1CCN(S(=O)(=O)c2c(C)noc2/C=C/c2ccc(C)cc2)CC1)c1cccc(C)c1	none (no result: L3MBTL1 block)
O=C(CSc1c2c(nc3ccccc13)CCC2)Nc1ccc(F)cc1	POLI inh inconclusive (no result: L3MBTL1 block)
C=C(C)C(=O)Nc1cccc(C2=NOC3(C2)C[C@@H](C(N)=O)N(C(=O)CCCCC)C3)c1 (some centres not stated)	POLB inh 2µM, POLI inh 8.91µM, Pol eta inh-1 1.41µM, Pol kappa inh-1 7.94µM (no result: L3MBTL1 block) | PGK validate 0.58µM | POLI cherry-pick 18.9 | Pol eta inh-2 3.01
NC1=C(c2ccc([N+](=O)[O-])cc2)C(=O)CO1	none
O=C1CCCC2=C1C(c1ccco1)Nc1ccc3ccccc3c12 (configuration not stated)	L3MBTL1 block 3.16µM, POLB inh 6.31µM, POLI inh 6.31µM, Pol eta inh-1 2µM, Pol kappa inh-1 28.2µM | PGK validate 14.6µM | POLI cherry-pick 7.52 | Pol eta inh-2 19
Nc1ccc2c(c1Cl)C(=O)c1ccc(N)c(Cl)c1C2=O	L3MBTL1 block inconclusive, POLB inh 2µM, POLI inh inconclusive, Pol eta inh-1 8.91µM, Pol kappa inh-1 inconclusive | POLI cherry-pick 16.8 | Pol eta inh-2 42.6
COc1ccc(C(CC(=O)O)NC(=O)c2cc3ccccc3oc2=O)cc1OC (configuration not stated)	POLI inh inconclusive (no result: L3MBTL1 block)
COc1ccc(O)c(C(=O)c2cc(SCC(=O)O)c3nc4sc5c(c4c(=O)n3c2)CCCC5)c1	POLB inh inconclusive, POLI inh inconclusive, Pol eta inh-1 22.4µM, Pol kappa inh-1 inconclusive (no result: L3MBTL1 block) | POLI cherry-pick 21.2 | Pol eta inh-2 47.8
O=C(COC(=O)c1ccc2c(c1Cl)C(=O)c1ccccc1C2=O)NC1CC1	POLB inh inconclusive, POLI inh inconclusive, Pol eta inh-1 inconclusive
O=C(NCCc1ccc2c(c1)OCCO2)c1cc(S(=O)(=O)N2CCCC2)ccc1Br	POLI inh inconclusive, Pol kappa inh-1 inconclusive (no result: L3MBTL1 block, POLB inh)
